Holding throughout (experiment): NCI-60 one-dose screen, 48 h (100 = growth as untreated, 0 = no growth, -100 = all killed)
Common to all, as to details: 10 µM

For experiment [1], the system named is HCT-15 colon.
For experiment [2], the system named is HT29 colon.
Experiment [3] concerns SNB-75 CNS.
Experiment [4] has as its system SNB-19 CNS.
The subject of experiment [5] is U251 CNS.
The test system of experiment [6] is PC-3 prostate.
Experiment [7] has as its system SK-MEL-5 melanoma.
The test system of experiment [8] is UACC-62 melanoma.
The test system of experiment [9] is LOX IMVI melanoma.
The subject of experiment [10] is SK-MEL-2 melanoma.
Experiment [11] deals with EKVX NSCLC.
The subject of experiment [12] is SN12C renal.
The subject of experiment [13] is UO-31 renal.
In experiment [14] the test system is TK-10 renal.
Experiment [15] deals with ACHN renal.
Experiment [16] concerns CAKI-1 renal.
Experiment [17] deals with A498 renal.
The test system of experiment [18] is CCRF-CEM leukemia.
For experiment [19], the system named is MOLT-4 leukemia.
For experiment [20], the system named is SK-MEL-28 melanoma.

The panel holds about 83,000 compounds, 20% with a hit somewhere; the sample as a whole holds those more often.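 Single-dose data. Exposure time 48 hours. Values below 10 considered active.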 Values without a mark were called inactive. Calls of active or inactive are those of the source.

Turning to `O=C(Nc1ccc(I)cc1)Nc1nc2ccc([N+](=O)[O-])cc2s1`, the growth in experiment [1] was -100% (active); in [2], -93.3% (active); in experiment [3] it was -93.4% (active); in [4], -94.3% (active); in [5] it was -94% (active); in experiment [6], -75.7% (active). For the same molecule, the growth was -100% (active) in experiment [7]; -98% (active) in experiment [8]; -100% (active) in experiment [9]; -91% (active) in [10]; -93% (active) in experiment [11]; -97.7% (active) in experiment [12]. The growth is -100% (active) in experiment [13]; -92% (active) in experiment [14]; -100% (active) in experiment [15]; -100% (active) in [16]; -91.6% (active) in experiment [17]; -81.1% (active) in [18]. For the same molecule, in experiment [19], the growth was -58.1% (active).
With `COc1ccc([C@H]2C(C(=O)c3ccc(Cl)cc3)C3(N[C@@H]2c2ccccc2)C(=O)Nc2ccc(Br)cc23)cc1` (stereo partly specified), the growth in [1] was 0.62% (active); in [2], -50.6% (active); in experiment [3] it was 15.6%; in experiment [4] it was 20.1%; in [5], -18% (active); in experiment [6], 17.9%. The growth is 8.62% (active) in experiment [7]; -55.4% (active) in experiment [8]; 18.9% in experiment [20]; -64.5% (active) in experiment [10]; 6.66% (active) in experiment [11]; -81.3% (active) in experiment [12]. The growth in experiment [13] was 0.589% (active); in experiment [14] it was 9.79% (active); in experiment [15], 0.391% (active); in experiment [16], 2.8% (active); in experiment [17] it was -7.09% (active); in experiment [18] it was 13.9%. For the same molecule, the growth in experiment [19] was 12.1%.
In the case of `C=C1CCC2C3(C)COC(c4cc(F)cc(F)c4)OC3CCC2(C)C1C/C=C1/C(=O)OCC1O` (stereo unspecified), the growth was -34.6% (active) in experiment [1]; -29.3% (active) in experiment [2]; -45.9% (active) in experiment [3]; -78.5% (active) in experiment [4]; -95.2% (active) in experiment [5]; -32.1% (active) in experiment [6]. In addition, the growth in experiment [7] is -88.6% (active); in experiment [8], -15.2% (active); in experiment [20], -70.7% (active); in experiment [10] it was -60.8% (active); in [11], -42.8% (active); in [12], -31.6% (active). Moreover, the growth in experiment [13] is -97.1% (active); in experiment [14], -86.3% (active); in [15], -99.6% (active); in experiment [16], -73.2% (active); in experiment [17], 106%; in experiment [18], 15.1%. Also, the growth in experiment [19] was 8.72% (active).
Turning to `COc1cc2c(cc1OC)/C(=C\c1sc(Nc3ccc(O)cc3)nc1O)C(C(=O)O)=N2`, the growth in [1] was 24.1%; in experiment [2], 10%; in [3] it was -16.4% (active); in experiment [4], 24.3%; in experiment [5], 18.6%; in [6], 19.1%. Also, the growth in experiment [7] is 14.4%; in [8], 20%; in experiment [20], 47.6%; in experiment [10], -9.38% (active); in experiment [11], 59.9%; in [12] it was 35.4%. For the same molecule, the growth in experiment [13] was 39.7%; in experiment [14] it was 77.4%; in [15] it was 37.8%; in experiment [16] it was 26.9%; in [17], 103%; in experiment [18], 19.3%. The growth in experiment [19] is 25.9%.
`O=C(CSc1nnc(-c2ccc3nc(-c4ccccc4)[nH]c3c2)o1)Nc1ccc(Cl)cc1`: the growth in experiment [1] is 15.7%; in experiment [2] it was 17.4%; in experiment [3], 66.1%; in experiment [4], 63.9%; in [5], 48.9%; in [6], 43.3%. The growth was 15.3% in [7]; 34.3% in experiment [8]; 41.8% in experiment [20]; 45% in [10]; 48.6% in experiment [11]; 46.1% in experiment [12]. Also, the growth in experiment [13] is 40.1%; in experiment [14], 55%; in [15] it was 29.5%; in experiment [16], 30.5%; in [17], 101%; in experiment [18], 13.7%. Besides, the growth in experiment [19] was 7.63% (active).
On to `Cc1cc2nc3c4ccccc4n(CCO)c3nc2cc1C`, for which the growth in [1] is 71.2%; in experiment [2] it was 98.1%; in experiment [3] it was 73.6%; in experiment [4], 87.7%; in [5], 64.7%; in experiment [6] it was 57.3%. The growth in experiment [7] is 81.6%; in experiment [8], 73.8%; in [20], 91%; in experiment [10], 101%; in [11] it was 84.5%; in experiment [12] it was 43.5%. In addition, the growth is 28.6% in [13]; 165% in experiment [14]; -6.25% (active) in experiment [15]; 55.4% in experiment [16]; 61.6% in [17]; 71.6% in [18]. For the same molecule, the growth in [19] is 78.4%.
Turning to `N#Cc1c(NC(=O)c2ccc(C(F)(F)F)cc2C(F)(F)F)sc2c1CCC(=O)C2`, the growth in experiment [1] was -66% (active); in experiment [2], -57% (active); in experiment [3], 26.4%; in experiment [4], 6.86% (active); in experiment [5] it was 8.82% (active); in experiment [6], 2.66% (active). The growth in [7] is -97.6% (active); in experiment [8], -89.5% (active); in experiment [20], -86.2% (active); in experiment [10], -38.2% (active); in experiment [11] it was -57.5% (active); in experiment [13], -99.7% (active). Also, the growth was -27.8% (active) in experiment [14]; -99.4% (active) in experiment [15]; -67.6% (active) in [16]; 28.6% in experiment [17]; -30% (active) in [18]; -16% (active) in experiment [19].
On to `Nc1nnc(-c2c[nH]c3ncccc23)c(-c2c[nH]c3ccc(Br)cc23)n1`, for which the growth in experiment [1] was 56.5%; in experiment [2], 45.1%; in experiment [3] it was 28.2%; in experiment [4], 40.8%; in experiment [5] it was 37.5%; in [6], 56.9%. The growth in [7] was -33.5% (active); in experiment [8], 33.8%; in experiment [20], 54%; in [10] it was 23.7%; in experiment [11] it was 53.1%; in experiment [12], 45.2%. Besides, the growth is 35.6% in experiment [13]; 44.9% in [14]; 35.1% in [15]; 23.1% in [16]; 48.4% in experiment [17]; 39.8% in experiment [18]. In addition, in experiment [19], the growth is 12.7%.

Values taken from PubChem BioAssay (NCI).
